Records with an inconclusive call do not appear. Entries that show only a call come without a potency. Calls of active or inactive are those of the source. Calls follow the shape of the dose curve; as a rule, active = well fitted inhibition curve with a large enough effect; inconclusive = small, poorly fitted or top-dose-only effect; inactive = no such curve, though single readings can be large or run the other way.
Experiment: Counterscreen qHTS for Identification of Calcium Integrin Binding Protein 1 (CIB1) Competitor
Settings: series mostly up to 114 µM
In short: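 Counterscreen FP assay: CIB1-GST 1 uM in 5 mM HEPES pH 7.4, 125 mM NaCl, 5 mM CaCl2, 0.01% Tween20, with compounds up to 114 uM for 15 min, then 100 nM FITC-labelled scrambled peptide, 15 min, polarization read ex 480/em 540.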
Potency is read from the fitted curve at half-maximal effect.

Compound | Potency
Oc1c(Cl)cc(Cl)c(Cl)c1Cc1c(O)c(Cl)cc(Cl)c1Cl | inactive
CC1(C)OB(c2ccc(O)c3ncc(N4CCNCC4)cc23)OC1(C)C | 20 µM (active)
CCc1ccc(C=C2SC(=S)NC2=O)cc1 | inactive
O=C(Cc1ccccc1)NC(c1ccco1)c1cc(Cl)c2cccnc2c1O (configuration not stated) | inactive
COC(=O)c1cc(Cl)ccc1NS(=O)(=O)C(F)(F)F | inactive
OCc1ccc(-c2ccc(-c3ccc(CO)s3)o2)s1 | inactive
CCCCC(CC)CN=C(N)NC(N)=NCCCCCCN=C(N)NC(N)=NCC(CC)CCCC (configuration not stated) | inactive
O=C(O)Cc1ccc(CCNS(=O)(=O)c2ccc(Cl)cc2)cc1 | inactive
CC1(C)N=C(Nc2nc3ccccc3o2)NC2=C1C(=O)CCC2 | inactive
O=[N+]([O-])c1ccc(O)c2ncccc12 | inactive
O=C1CCCC2=C1C(c1ccncc1)N=C(Nc1nc3ccccc3o1)N2 (configuration not stated) | inactive
CN1CCCN(C(=O)c2cccc(-c3ccc(C=C4C(=O)Nc5ccc(Cl)cc54)o3)c2)CC1 | 35.5 µM (active)
NC(=O)c1ccc(O)c2ncccc12 | inactive
O=C(O)c1ccc(-c2ccc3ncnc(NCc4nccs4)c3c2)o1 | inactive
Cc1cc(C(C#N)c2ccc(Cl)cc2)c(Cl)cc1NC(=O)c1cc(I)cc(I)c1O (configuration not stated) | inactive
O=C1c2ccccc2C(=O)c2c1ccc(O)c2O | 22.4 µM (active)
Cc1ccc(C)n1-c1cccc(C(=O)O)c1 | inactive
